Screening data (PubChem BioAssay)
Hits are enriched below; roughly 11% of the tested compounds scored in any of these assays.
L3MBTL1 inh – inhibitors of human L3MBTL1; AID 485360; AlphaScreen L3MBTL1–H3K9me1 peptide binding; hit rate 0.66% among 230,000; Potency, µM (doses to about 57.1 µM), without a hit: at the top dose activity, negative = inhibition, hits mostly inhibitors; Q9Y468; note: % is set by controls: 0 for no effect and ±100 for the full control effect; nearly all actives have a fitted effect of over 60% in size
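Displacement of a biotinylated histone H3(1-15) peptide monomethylated at Lys9 (75 nM) from L3MBTL1 (50 nM) was measured by AlphaScreen after a 30 min room-temperature compound incubation; cefsulodin titration served as intraplate control.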
BAZ2B inh – blocks human BAZ2B | Potency, µM (top dose mostly 114 µM), inactives show at the top dose activity change, negative = inhibition, actives largely listed as inhibitors | hit rate 4.4% among 360,000 | AlphaScreen BAZ2B-H3K14Ac peptide displacement | Q9UIF8; note: % is set by controls: 0 for no effect and ±100 for the full control effect; nearly all actives have a fitted effect of over 60% in size
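In this displacement format the biotinylated H3(5-23) peptide acetylated at Lys14 serves as ligand at 50 nM, with BAZ2B at 50 nM in PBS pH 7.4 containing 0.01% Tween-20. Donor and acceptor beads are 10 ug/mL final.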
JMJD2A Tudor inh – JMJD2A Tudor domain (human) inhibition; O75164; AlphaScreen JMJD2A-Tudor / H3K4me3 peptide binding; Potency, µM (doses to about 114 µM), for the others: top-dose activity change, negative = inhibition, hits mostly inhibitors; hit rate 4.4% among 390,000; AID 504339; note: % is set by controls: 0 for no effect and ±100 for the full control effect; nearly all actives have a fitted effect of over 50% in size
HP1b chromo inh – inhibitors of HP1-beta chromodomain binding to methylated histone tails; AlphaScreen HP1-beta / biotin-H3K9me3 peptide binding; hit rate 0.56% among 390,000; P83916; AID 540317; Potency, µM (doses to about 114 µM), for the others: at the top dose activity change, negative = inhibition, actives largely listed as inhibitors; note: nearly all actives have a fitted effect of over 70% in size
Target sequence (P83916 whole entry, looked up): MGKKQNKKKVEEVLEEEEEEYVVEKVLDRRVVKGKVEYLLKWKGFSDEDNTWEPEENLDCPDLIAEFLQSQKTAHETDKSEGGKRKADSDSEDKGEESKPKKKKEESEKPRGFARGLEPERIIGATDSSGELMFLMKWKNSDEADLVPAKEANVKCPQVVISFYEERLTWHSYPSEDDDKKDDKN
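HP1-beta protein (50 nM final) preincubated 30 min at room temperature with biotinylated H3(1-18)K9me3 peptide (50 nM) in PBS pH 7.4, 0.01% Tween-20, then compound added for 30 min. AlphaScreen streptavidin donor/nickel chelate acceptor beads (10 ug/mL final), 30 min dark, luminescence read.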
G9a inh – G9a (human) methyltransferase inhibition. Q96KQ7. G9a H3K9 monomethylation, AlphaScreen, 2 h. Potency, µM (top dose mostly 102 µM), for the others: top-dose activity, negative = inhibition, usual class: inhibitors. hit rate 8.8% among 350,000; note: % is set by controls: 0 for no effect and ±100 for the full control effect; nearly all actives have a fitted effect of over 75% in size
Target sequence (Q96KQ7 913-1193 limits assumed): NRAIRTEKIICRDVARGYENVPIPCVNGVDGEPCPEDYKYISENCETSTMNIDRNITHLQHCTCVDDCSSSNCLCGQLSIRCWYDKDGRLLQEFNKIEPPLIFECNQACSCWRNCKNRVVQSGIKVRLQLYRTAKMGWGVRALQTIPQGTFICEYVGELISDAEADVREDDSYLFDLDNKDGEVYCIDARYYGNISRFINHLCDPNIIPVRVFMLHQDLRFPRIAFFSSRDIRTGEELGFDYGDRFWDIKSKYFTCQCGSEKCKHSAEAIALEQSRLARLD
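Signal arises when biotinylated H3K9 peptide, once monomethylated, bridges streptavidin donor and antibody-captured acceptor beads. Enzyme at 20 nM was preincubated 15 min with test compounds; peptide 500 nM and SAM 20 uM then reacted for 2 h.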
* hit, by the source's call; ? = inconclusive; · = no result given; [ ] = remark or other dose. Calls come from the whole dose curve; as a rule, active = well fitted inhibition curve with a large enough effect; inconclusive = small, poorly fitted or top-dose-only effect; inactive = no such curve, though single readings can be large or run the other way. Potency is the fitted concentration of half-maximal effect.

SMILES	L3MBTL1 inh	BAZ2B inh	JMJD2A Tudor inh	HP1b chromo inh	G9a inh
COc1ccc(CCNC(=O)Cc2c(C)c3ccc(O)c(C)c3oc2=O)cc1OC	·	-3%	-16%	22%	-4%[59 µM]
Cc1ccc(OCCn2c(C3CC(=O)N(Cc4ccc(F)cc4)C3)nc3ccccc32)c(C)c1 (stereo not given)	·	?	-19%	54%	-41%[59 µM]
CCOc1cc(C2c3c(oc4ccccc4c3=O)C(=O)N2Cc2ccc3c(c2)OCO3)ccc1O (stereo not given)	·	3%	-9%	27%	4%[59 µM]
Cc1ccc(S(=O)(=O)NCCCCCC(=O)Nc2nccs2)cc1	-5%	79µM*	?	8%	11µM*
CCN(C(=O)CSc1ncc2c(n1)-c1cc(Cl)ccc1N(Cc1ccccc1)S2(=O)=O)c1cccc(C)c1	·	3%	-13%	7%	9%[59 µM]
CCOc1ccccc1C(=O)Nc1nc2c(s1)CC(C)CC2 (stereo not given)	·	3%	-13%	0%	10µM*
O=[N+]([O-])c1ccc(/C=N/Nc2nc(N3CCCCC3)nc(N3CCCCC3)n2)cc1	6%	?	?	3%	·
CCOC(=O)C1CCCN(C2=NC(=O)/C(=C/c3ccc(OC)c(OC)c3)S2)C1 (stereo not given)	·	-11%	-15%	32%	13%
COc1ccc(S(=O)(=O)NC2CCN(C#N)CC2)cc1	·	·	-3%	·	·
Cc1nnc(SCC2=C(C(=O)O)N3C(=O)C(NC(=O)C(C)n4nc(C(F)(F)F)cc4C)C3SC2)s1 (stereo not given)	·	50µM*	63µM*	25%	?
COc1ccc(OCC(=O)N/N=C2\CCCCc3ccccc32)cc1	-2%[11.4 µM]	-31%	14µM*	8%	-7%
CS(=O)(=O)N(Cc1ccccc1)c1ccc(C(=O)Nc2ccc(Cl)cc2)cc1	·	5%	-5%	42%	7%[59 µM]
COc1ccc(N2CCn3c2nc2c3c(=O)n(CCCc3ccccc3)c(=O)n2C)c(OC)c1	-8%	?	?	-14%	32µM*
COc1cccc(NC(=O)c2cc(-c3ccc(C)o3)nc3ccccc23)c1	·	?	56µM*	1%	8.9µM*
COc1ccc2nc(/N=C\N(C)C)sc2c1	-3%	56µM*	-52%[57.1 µM]	?	?
O=C(CCN1CCN(c2ccccc2)CC1)c1ccc(Cl)cc1	·	-27%	-22%	33%	28µM*
N=c1c2c(ncn1-c1ccccc1)Oc1ccc3ccccc3c1C2c1ccc2c(c1)CCO2 (stereo not given)	·	·	35µM*	·	·
O=C(CNC(=O)c1ccccc1)OCC(=O)c1cccc2ccccc12	·	·	-28%[57.1 µM]	15%[57 µM]	·
Cc1ccc(CNC(=O)Cn2cc3c(n2)-c2c(oc(C(=O)N4CCOCC4)c2C)CC3)cc1	·	?	-12%	33%	-5%[59 µM]
CCC(N)(C(=O)O)c1ccc(C(=O)O)cc1 (stereo not given)	·	·	·	·	21%[59 µM]
Cc1ccc(OCCC(=O)OCC(=O)Nc2ccc3c(c2)OCCO3)cc1	-3%	7%	2%	23%	-21%
O=C(O)CCc1ccc(-c2ccc(Cl)cc2)o1	·	-36%	?	-23%	4µM*
COC(=O)Cc1[nH]n(-c2ccccc2)c(=O)c1C(C)=Nc1ccccc1	2%	-30%	-23%	0%	50µM*
CC1Cc2cc(/C(O)=C3/C(=O)C(=O)N(CCCn4ccnc4)C3c3cccc([N+](=O)[O-])c3)ccc2O1 (stereo not given)	·	?	-29%	-4%	50µM*
CCc1ccccc1NC(=O)c1ccc2[nH]c(C)c(C)c2c1	·	21%	-25%	29%	2%[59 µM]
SMILES	L3MBTL1 inh	BAZ2B inh	JMJD2A Tudor inh	HP1b chromo inh	G9a inh
CCOc1cccc(OCCOCCN(C)C)c1	-4%	?	22µM*	?	11µM*
O=c1[nH]c2ccccc2n1Cc1ccccc1	3%	-6%	1%	43%	-14%[59 µM]
CN(C)CCNc1ccc(CO)c2sc3ccc(O)cc3c(=O)c12	·	·	50µM*	71µM*	·
CCc1noc(C)c1C(=O)Nc1cc(S(=O)(=O)N2CCCCC2)ccc1N(C)C	-3%	6%	-19%	7%	?
O=C(NCC(c1ccco1)N1CCN(c2ccc(F)cc2)CC1)c1cccs1 (stereo not given)	-10%	?	-18%	20%	?
COC(=O)c1ccc(Oc2cc(C)nc(Cl)n2)cc1	3%	-23%	-5%	42%	19%
COc1ccc2nc(/N=C/c3cccc(OC)c3O)sc2c1	·	-15%	-11%	15%	19%
Cc1ccc(-c2nn[nH]n2)cc1	9%	-1%	-15%	35%	-17%[59 µM]
COc1ccc(C2C(C#N)=C(N)Oc3c2sc2nc(C)cc(C)c32)cc1 (stereo not given)	·	-36%	-18%	17%	11µM*
Cc1cc(C)n(C(C)CC(=O)Nc2ccc(Cl)cc2C)n1 (stereo not given)	·	-2%	-13%	5%	19%[59 µM]
CCOC(=O)C1CCN(S(=O)(=O)c2ccc(CC)cc2)CC1	45%	60%	40µM*	23%	51%[59 µM]
c1ccc(-c2ccc(-c3cnc4n3CCCCC4)cc2)cc1	·	50µM*	56µM*	-43%	18µM*
Cc1ccc(NC(=O)c2ccc(OC(F)(F)F)cc2)cc1S(=O)(=O)N(C)C	2%	13%	10%[57.1 µM]	46%	22%[59 µM]
Cc1ccccc1C(=O)OCc1cc(=O)n2nc(C3CC3)sc2n1	·	-2%	-16%	-9%	4%[59 µM]
NC(=O)[C@@H]1CCCCNc2c(F)cc([N+](=O)[O-])cc2C(=O)N[C@@H](CC(=O)O)C(=O)NCC(=O)N1	8%	-4%	-6%	53%	?
Cc1cccc(-n2c(CNC(=O)c3cccc([N+](=O)[O-])c3C)n[nH]c2=S)c1	·	·	16µM*	17%	11µM*
Nc1cccc(N=[N+]([O-])c2cccc(N)c2)c1	·	·	-21%	10%	·
COC(=O)Cc1n[nH]c(=S)[nH]c1=O	2%	-34%	79µM*	0%	0%[59 µM]
CC(=O)c1sc2nc(-c3cccs3)ccc2c1N	·	2%	25µM*	-3%	1.6µM*
Cc1ccc(C(=O)NCC(=O)OCC(=O)c2ccc3ccccc3c2)cc1	·	·	-5%[57.1 µM]	11%[57 µM]	·
CNC(=O)c1sc(=S)n(-c2ccc(OC)cc2)c1N	-15%	-32%	-15%	13%	5%
COc1ccc(NC(=O)C2=C(C)Nc3nc(SCc4ccc(C)cc4C)nn3C2c2cccc(OC)c2OC)cc1 (stereo not given)	·	-12%	5%	20%	5%[59 µM]
O=C(CNCC1CCCO1)Nc1ccc(N2CCCCCC2)cc1 (stereo not given)	·	35µM*	3.2µM*	14µM*	?
Cc1ccc(-c2cc(-c3ccccc3Cl)c(C#N)c(N)n2)o1	16%	?	?	?	?
Cc1cc(C)cc(NC(=O)CSc2nc(N)c(NC(=O)c3cccs3)c(=O)[nH]2)c1	15%	-8%	-15%	15%	11µM*
